# Out of some 69,000 compounds screened, about 8,600 (12%) showed an effect of 50% or more. The entries come from a sample that favours strong results as a whole.
# Test system: Plasmodium berghei
# Assay: Screen against P. berghei liver stage (PbLuc), transformed with Luciferase, at 10uM
# Type: functional, HepG2
# Conditions: tested at 10 uM
row,Structure (SMILES),INHIBITION [%]
1,CCN1CCN(c2ncc3c(=O)n(Cc4ccco4)ccc3n2)CC1,67.5
2,Cn1cc(CN2CC[C@H]3O[C@H](C(=O)Nc4cnccn4)CC[C@H]32)cn1,30.3
3,COc1ccccc1C1=NOC(CC2(C(=O)NC(C)C)CCOCC2)C1 (stereo unspecified),-29.8
4,COc1ccc(CCCN2C(=O)O[C@@H]3CN(C4CCOCC4)C[C@@H]32)cc1,34.9
5,Cc1cc(NC2CCN(c3ccccc3)C2)n2ncnc2n1 (stereo unspecified),4.94
6,Cc1cc(C(=O)NCc2ccnc(N3CCN(C)CC3)c2)no1,17.34
7,Cc1ccc(C(=O)NCCCNc2ccc(C(F)(F)F)cn2)cc1,51.85
8,CC(C)(NC(=O)c1ccc(-c2ccccc2F)s1)C(N)=O,-29
9,O=C1CO[C@@H]2CN(C3CCOCC3)C[C@H]2N1Cc1cccc(F)c1,25.2
10,CCOc1ccnc(NCc2nc(C)cc(=O)[nH]2)n1,27.8
11,Cn1ncc2c1CN(Cc1ccc(F)cc1)CC2COCC1CC1 (stereo unspecified),8.67
12,Cc1nc2c(c(N3CCCOCC3)n1)CCN(c1nccs1)CC2,41.1
13,COCCN1C[C@@H]2CC[C@H]1CN(C(=O)CCc1n[nH]c(C)c1C)C2,-4.92
14,CCC1c2ccsc2CCN1C(=O)NCc1cccnc1N(C)C (stereo unspecified),16.97
15,Cc1nc2cc(O)nn2c(C)c1CCC(=O)N(C)Cc1ccccc1,-24.8
16,Cn1cnnc1C1CCCN(C(=O)c2cc(Cl)cc(Cl)c2)C1 (stereo unspecified),11.6
17,CCS(=O)(=O)N1CC(=O)N(CCCc2ccccc2)CC(O)C1 (stereo unspecified),26.8
18,CC(=O)c1ccc(F)cc1-c1cc(NCCO)nc2[nH]ccc12,-110
19,COc1cccc([C@H]2CN(C(=O)c3scc4c3CCCC4)C[C@@H]2N)c1,60.1
20,Cc1ccc(S(=O)(=O)N2CC[C@@H]3C[C@H](NC(=O)c4n[nH]cc4Cl)[C@@H]32)cc1,6.521
21,OC(CN(Cc1ccccc1)Cc1cccnc1)c1cccs1 (stereo unspecified),57.2
22,CC(Cn1cccn1)NCc1csc(-c2ncccn2)n1 (stereo unspecified),-29.1
23,COCC(=O)N1CC[C@@H](N2CCOCC2)[C@@H]1Cc1cccnc1,27.6

row,Structure (SMILES),INHIBITION [%]
1,O=C1C[C@@H]2[C@H](CCN2Cc2ccco2)N1c1ccsc1,39.3
2,COCC(=O)N1CCC([C@@H]2C[C@H](C(F)(F)F)n3nc(C)cc3N2)CC1,-6.92
3,O=C(c1cccs1)N1CC[C@@H]2CN(C3CCOCC3)CCO[C@@H]2C1,45.7
4,O=C(NC[C@@H]1CCCO1)c1ccc(S(=O)(=O)N[C@@H]2CCNC2)cc1,2.55
5,CN(Cc1ccsc1)C(=O)Nc1ccc(S(C)(=O)=O)cc1,31.8
6,CCNc1ccnc(N2CCN(Cc3ncccc3C)CC2)n1,51.3
7,CNCC(=O)N1CCC(c2ccnc(Nc3ccc(C)cn3)n2)C1 (stereo unspecified),56.3
8,CC(=O)N1CCCN(S(=O)(=O)c2cc3ccccc3o2)CC1,16.6
9,CCC(=O)N1CCC2(CC1)CC(CC(=O)N(C)C)c1ccc(F)cc12 (stereo unspecified),51.2
10,Cc1ccc(CNCc2cccc3cn[nH]c23)c(OC2CCOC2)c1 (stereo unspecified),66
11,Cn1cc(N2CCCC(SCc3nc(C4CC4)no3)C2=O)cn1 (stereo unspecified),51.2
12,CC(=O)N1CCCC1c1nnn2cc(Nc3ccccc3)ccc12 (stereo unspecified),2.41
13,CC(=O)N1CCCC1c1cc(Nc2nnc(C)s2)nc(C)n1 (stereo unspecified),26.8
14,O=C(N[C@@H]1CN(c2ncccn2)C[C@@H]2CCCO[C@@H]21)c1cccnc1,4.61
15,CN(C)c1ncccc1N(C)C(=O)Cn1cc(-c2ccccc2)nn1,-0.85
16,CCS(=O)(=O)N1CCC2(CN(c3cccc(C)n3)C2)C1,18.5
17,Cc1nc(CN2C(=O)CC[C@@H]3[C@H]2CCN3C(=O)NC2CC2)cs1,38.7
18,CSCC(C)NCc1ccc2[nH]c(C)c(C)c2c1 (stereo unspecified),76.9
19,CC1CCCCN1CCNC(=O)NCc1ccc(C#N)cc1F (stereo unspecified),50.7
20,CN(C)C(=O)C1CCN(C2CCN(CC3CCC3)CC2)CC1,26.5
21,CSc1nc2cc(C)n(CC(N)=O)c2c(=O)n1CC(C)C,42.3
22,Cn1nnc2c1CCN(Cc1ccccn1)C2COCc1ccccc1 (stereo unspecified),21.3
23,Cc1cnn(CCC(=O)N2CCN(C(=O)C3CC3)[C@@H]3CS(=O)(=O)C[C@@H]32)c1,3

row,Structure (SMILES),INHIBITION [%]
1,N#Cc1ccc(CN2CCN(C(=O)c3cc(C4CC4)[nH]n3)CC2)cc1,84.2
2,Cn1cnnc1S(=O)(=O)C1CCN(S(=O)(=O)c2ccccc2F)CC1,15.7
3,Cc1nccn1C1CCCN(C(=O)c2ccnc(-n3ccnc3)c2)C1 (stereo unspecified),18.2
4,CC(C)Cc1nc(CN(C)c2cc(C(C)C)nc3ccnn23)no1,-30.6
5,CN(C)CC1(O)CCN(C(=O)Cc2ccc3ccccc3c2)C1 (stereo unspecified),-37.7
6,Cc1cc(C)c(C#N)c(N2CCC3(CCCN(CCO)C3=O)C2)n1 (stereo unspecified),-17.2
7,Cn1cc(-c2nnn3c2COC(CNCC2CCOCC2)C3)cn1 (stereo unspecified),5.67
8,CN(C)CCOCC1CN(C(=O)N2CCCC2)Cc2ccnn2C1 (stereo unspecified),46.6
9,Cc1ccc(C(=O)NCCS(=O)(=O)N2CCSCC2)o1,44.9
10,CCN1CCn2c(C)cnc2C12CCN(C(=O)NC)CC2,6.27
11,CC(=O)NCC(=O)N1Cc2cnc(CC(C)C)nc2C1,60.3
12,CN(CCN1CCOCC1)S(=O)(=O)CC1CCCC1,38.7
13,O=C(N1CCCCC1)N1CCN(CC(O)c2ccc(F)cc2)CC1 (stereo unspecified),9.25
14,CC(=O)c1nn(-c2cccc(Cl)c2)c(C)c1C(C)=O,12.3
15,O=C1CC(c2cccc(Cl)c2)c2snc(C(=O)O)c2N1 (stereo unspecified),55.7
16,Cc1nn(C)c(C)c1C(C)NCc1ccc(OC(C)C)cc1 (stereo unspecified),-37.7
17,C[C@]1(O)CCN(Cc2nccs2)C[C@@H]1Oc1cccc(F)c1,26.3
18,Cc1ccc(CNC(=O)c2cc(NC(=O)C3CC3)n(C)n2)o1,-8.95
19,CC(C)(N)CNS(=O)(=O)Cc1cccc2cccnc12,2.66
20,CCc1ncc(CN[C@@H]2CCCN(C(C)=O)[C@H]2c2ccc(C)s2)cn1,23.2
21,CN(C)c1ncc(I)c(C2CCCCN2C)n1 (stereo unspecified),-0.232
22,Cc1nsc(N2CCN(CC(=O)NCc3ccc(F)cc3)CC2)n1,40.9
23,CN(C)C(=O)CN1CCOCC2(C1)CN(c1ncc(F)cn1)CCO2 (stereo unspecified),10.6

row,Structure (SMILES),INHIBITION [%]
1,CC(C)(C)C(=O)N1C[C@@H]2COC[C@]2(c2nnc(C3CC3)o2)C1,-9.54
2,CCOCCOc1ccccc1C(=O)N1CCCC(c2ncc[nH]2)C1 (stereo unspecified),-7.35
3,Cc1ccnc(OCC(=O)N2CCC(C(N)=O)CC2)n1,26.4
4,Cc1nncn1CCNC(=O)C(C)(C)c1cccc(Cl)c1,24.3
5,CCN1CC2(CCC1=O)CCN(Cc1nncn1C)CC2,17
6,COc1ncccc1NC(=O)N1CCCC(CNC(=O)OC(C)(C)C)C1 (stereo unspecified),57.7
7,Cc1nc(CN2CCc3cc(C(=O)O)c(N(C)C)nc3CC2)cs1,19.4
8,Cc1ccc(CN2CCc3c(COC(C)C)nn(C)c3C2)s1,22.2
9,Cn1cnnc1-c1ccnc(NCc2ccccc2)c1,57.7
10,Fc1cnc(N2CCc3nnc(COc4ccccn4)n3CC2)nc1,-58.7
11,COC(C)(C)C(=O)NCC1CCN(Cc2cc3ccccc3[nH]2)C1 (stereo unspecified),40.8
12,Cc1cccc(CN2C(=O)CC[C@@H]3[C@H]2CCN3Cc2nccn2C)n1,40.4
13,CC(=O)N1CCC(Cc2ccc(-c3ccnn3C)nc2)CC1,9.45
14,CCn1nnc(NCc2ccc(-c3ccc(Br)cc3)o2)n1,12.3
15,CS(=O)(=O)N1C[C@H]2CC[C@@H](C1)N(CCC(=O)NCc1ccco1)C2,13.2
16,Cc1nnsc1CN(C)Cc1ccc(C(=O)Nc2sccc2C#N)cc1,55.4
17,O=S(=O)(NCC1COCc2c(-c3ccncc3)nnn2C1)C1CC1 (stereo unspecified),18.3
18,CCN1CCC[C@@H]1CNC(=O)c1cc(COc2ccccc2)[nH]n1,33.4
19,Cc1ccccc1C(=O)NC1CCN(c2cnn(C)c2)C1=O (stereo unspecified),11.7
20,COCCN1CCCn2cnc(CN(C)C(C)C)c2C1,21.7
21,COc1ccnc(N2CCC(=O)N(CC3CC3)C(C(C)C)C2)n1 (stereo unspecified),50.3
22,Cc1csc(C2(NCc3csc(C4CC4)n3)CCCC2)n1,24.2
23,O=C(COc1cccc2c1CCC2=O)NCc1ccccc1F,1.58

row,Structure (SMILES),INHIBITION [%]
1,O=C1OCCN1CC(=O)N1C[C@@H]2CC[C@H]1CN(C(=O)c1ccccc1)C2,-12.6
2,CCn1cc(CN2CCCC(c3[nH]ncc3-c3ccc(F)cc3)C2)cn1 (stereo unspecified),9.52
3,N[C@@H]1CCC[C@@H](Oc2ccc(F)cc2Oc2ccccc2)[C@@H]1O,54.4
4,CN1CCCN(C(=O)c2csc(-c3ccc(C(F)(F)F)cc3)n2)CC1,42.3
5,COCc1cn(C2CCN(CCC(C)c3ccccc3)CC2)nn1 (stereo unspecified),55.7
6,CN(C)c1ncc(-c2ccc(C(N)=O)cc2)c(C2CNCCO2)n1 (stereo unspecified),-28.9
7,CN(Cc1nnc(C2CC2)o1)C1CCCN(c2cccnn2)C1 (stereo unspecified),-9.76
8,Cc1cnn(CC2CCCN2CCc2nc3ccccc3c(=O)[nH]2)c1 (stereo unspecified),61.3
9,Cc1nn2cnnc2c(C)c1CCC(=O)Nc1nnc(C(C)C)s1,-23.5
10,O=C1NC2(CCN(CCO)CC2)CC1c1ccccc1 (stereo unspecified),21.6
11,CCc1nc(C2CCCN(c3ncccn3)C2)no1 (stereo unspecified),-113
12,Cc1csc(C2(NCc3ccc(OCC(F)F)cc3)CCCC2)n1,14.5
13,CC(C)C(=O)N1CCCC2(CCCN2Cc2cccnc2)C1 (stereo unspecified),10.5
14,FC1(F)CCN(Cc2ccncc2)CC12CCN(c1cccnc1)C2 (stereo unspecified),91.9
15,O=S(=O)(c1cncc(F)c1)N1CCC2(CCOC2)C1 (stereo unspecified),-15.4
16,CC(C)N1CCC(c2ccnc3c(C(=O)N4CCCC4)ncn23)CC1,60
17,CC(C)C(Sc1nccn1C1CC1)C(=O)NCc1cccnc1 (stereo unspecified),0.411
18,CS(=O)(=O)N1CC[C@@H]2OC(COCC(=O)N3CCCC3)CC[C@@H]21 (stereo partly specified),-8.94
19,CC(C)n1[nH]c(=O)c2c1NC(=O)CC2c1ccc(C#N)cc1 (stereo unspecified),-1.04

# Source: ChEMBL document CHEMBL4513216, “Probing the Open Global Health Chemical Diversity Library for Multistage-Active Starting Points for Next-Generation Antimalarials” (ACS Infect Dis, 2020)
